Test results from PubChem BioAssay AID1159580 (chemical genetic matrix, 2015).
Screen size: about 5,500 compounds; about 2,000 (36%) were called active. Roughly 18% stayed inconclusive and do not appear here. No stated cut-off is given here; in the data, active means normalized growth mostly below about 0.91 (no sharp cut-off); inconclusive means no clear call, values can overlap the other calls; inactive means mostly above about 0.92. The list shows a part of the results.

Test: chemical genetic growth profiling, strain panel (AID 1159580);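 further: tested at 20 µM; growth read once vehicle control cultures reached saturation at 30 °C; 1 = growth at the plate median or of vehicle wells; lower values mean less growth of the strain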
Settings: S. cerevisiae deletion strains, growth OD

Measured: normalized growth

C=C1CCC2C(CC2(C)C)C(=C)CC/C1=N\O (stereo not drawn)
inactive: locus YAL013W, strain DEP1, hits give low values 1 | locus YAL021C, strain ccr4, hits give low values 1.04 | locus YAL026C, strain drs2, hits give low values 1.01 | locus YAL030W, strain snc1, hits give low values 1 | locus YBL061C, strain skt5, hits give low values 0.999 | locus YBR009C, strain hhf1, hits give low values 0.99 | locus YBR021W, strain FUR4, hits give low values 0.89 | locus YBR023C, strain chs3, hits give low values 1.01 | locus YBR171W, strain sec66, hits give low values 0.993 | locus YBR229C, strain ROT2, hits give low values 1.02 | locus YBR231C, strain swc5, hits give low values 1.01 | locus YBR279W, strain paf1, hits give low values 1.01 | locus YCL011C, strain gbp2, hits give low values 0.997 | locus YCL016C, strain dcc1, hits give low values 0.994 | locus YCL029C, strain bik1, hits give low values 0.983 | locus YCL061C, strain MRC1, hits give low values 0.992 | locus YCL069W, strain vba3, hits give low values 1.01 | locus YCR088W, strain abp1, hits give low values 1 | locus YDL005C, strain med2, hits give low values 0.994 | locus YDL035C, strain GPR1, hits give low values 0.87 | locus YDL040C, strain nat1, hits give low values 0.998 | locus YDL074C, strain BRE1, hits give low values 0.82 | locus YDL101C, strain DUN1, hits give low values 0.986 | locus YDL134C, strain PPH21, hits give low values 1.01 | locus YDL185W, strain tfp1, hits give low values 0.978 | locus YDR001C, strain nth1, hits give low values 1 | locus YDR069C, strain doa4, hits give low values 0.995 | locus YDR101C, strain arx1, hits give low values 0.947 | locus YDR137W, strain rgp1, hits give low values 0.949 | locus YDR150W, strain NUM1, hits give low values 1.03 | locus YDR159W, strain sac3, hits give low values 0.977 | locus YDR195W, strain ref2 1.01 | locus YDR297W, strain sur2, hits give low values 1.01 | locus YDR334W, strain swr1, hits give low values 1 | locus YDR335W, strain msn5, hits give low values 1 | locus YDR388W, hits give low values 0.964 | locus YDR392W, strain spt3, hits give low values 0.839 | locus YDR502C, strain sam2, hits give low values 0.927 | locus YEL003W, strain gim4, hits give low values 1 | locus YEL037C, strain rad23, hits give low values 0.993 | locus YEL061C, strain CIN8 (second series), hits give low values 1.01 | locus YEL061C, strain CIN8, hits give low values 1.01 | locus YER015W, strain faa2, hits give low values 1.01 | locus YER016W, strain bim1, hits give low values 1 | locus YER110C, hits give low values 1.02 | locus YER111C, strain swi4, hits give low values 1 | locus YER155C, strain BEM2 (second series), hits give low values 1 | locus YER155C, strain BEM2, hits give low values 0.992 | locus YER167W, strain BCK2, hits give low values 0.915 | locus YFR010W, strain ubp6, hits give low values 1 | locus YGL167C, strain pmr1, hits give low values 0.996 | locus YGL173C, strain kem1, hits give low values 1 | locus YGL227W, strain vid30, hits give low values 1 | locus YGL240W, strain doc1, hits give low values 1 | locus YGL248W, strain PDE1, hits give low values 1.02 | locus YGL253W, strain hxk2, hits give low values 1 | locus YGR078C, strain PAC10, hits give low values 0.954 | locus YGR135W, strain pre9, hits give low values 0.924 | locus YGR252W, strain gcn5, hits give low values 0.799 | locus YHR013C, strain ard1, hits give low values 1.04 | locus YHR027C, strain rpn1, hits give low values 0.999 | locus YHR030C, strain SLT2, hits give low values 0.983 | locus YHR079C, strain IRE1 (second series), hits give low values 0.962 | locus YHR094C, strain hxt1, hits give low values 0.998 | locus YHR129C, strain ARP1, hits give low values 0.992 | locus YHR142W, strain chs7, hits give low values 1 | locus YHR200W, strain rpn10, hits give low values 0.971 | locus YIL066C, strain RNR3, hits give low values 0.908 | locus YIL073C, strain SPO22, hits give low values 1.08 | locus YIL125W, strain kgd1, hits give low values 0.993 | locus YIR030C, strain dcg1, hits give low values 0.993 | locus YJL092W, strain hpr5, hits give low values 0.996 | locus YJL095W, strain BCK1 (second series), hits give low values 1 | locus YJL095W, strain BCK1, hits give low values 0.843 | locus YJL115W, strain asf1, hits give low values 0.998 | locus YJL129C, strain trk1, hits give low values 0.994 | locus YJL134W, strain LCB3, hits give low values 1.01 | locus YJL154C, strain vps35, hits give low values 1 | locus YJL164C, strain tpk1, hits give low values 1 | locus YJL166W, strain qcr8, hits give low values 1.01 | locus YJL168C, strain set2, hits give low values 0.998 | locus YJL187C, strain SWE1 (second series), hits give low values 0.973
active: locus YDL192W, strain arf1, hits give low values 0.884 | locus YDR162C, strain NBP2, hits give low values 0.735 | locus YDR318W, strain mcm21, hits give low values 0.911 | locus YGL078C, strain dbp3, hits give low values 0.922 | locus YGL086W, strain mad1, hits give low values 0.923 | locus YGR229C, strain SMI1, hits give low values 0.738
